Laboratory results as given in publication PMC4336329 (PLoS ONE, 2015).
Out of some 310,000 compounds screened, about 2,200 (0.71%) showed an effect of 50% or more. Effects have a minus sign here. The sample as a whole holds a higher share of strong results than the screen did.

Molecular target: human ether-à-go-go-related gene (hERG) potassium channel (human, UniProt Q12809)
Test: primary screen, population patch clamp on CHO cells stably expressing hERG; higher = less effect of the substance

Sequence of human ether-à-go-go-related gene (hERG) potassium channel (Q12809 whole entry, looked up): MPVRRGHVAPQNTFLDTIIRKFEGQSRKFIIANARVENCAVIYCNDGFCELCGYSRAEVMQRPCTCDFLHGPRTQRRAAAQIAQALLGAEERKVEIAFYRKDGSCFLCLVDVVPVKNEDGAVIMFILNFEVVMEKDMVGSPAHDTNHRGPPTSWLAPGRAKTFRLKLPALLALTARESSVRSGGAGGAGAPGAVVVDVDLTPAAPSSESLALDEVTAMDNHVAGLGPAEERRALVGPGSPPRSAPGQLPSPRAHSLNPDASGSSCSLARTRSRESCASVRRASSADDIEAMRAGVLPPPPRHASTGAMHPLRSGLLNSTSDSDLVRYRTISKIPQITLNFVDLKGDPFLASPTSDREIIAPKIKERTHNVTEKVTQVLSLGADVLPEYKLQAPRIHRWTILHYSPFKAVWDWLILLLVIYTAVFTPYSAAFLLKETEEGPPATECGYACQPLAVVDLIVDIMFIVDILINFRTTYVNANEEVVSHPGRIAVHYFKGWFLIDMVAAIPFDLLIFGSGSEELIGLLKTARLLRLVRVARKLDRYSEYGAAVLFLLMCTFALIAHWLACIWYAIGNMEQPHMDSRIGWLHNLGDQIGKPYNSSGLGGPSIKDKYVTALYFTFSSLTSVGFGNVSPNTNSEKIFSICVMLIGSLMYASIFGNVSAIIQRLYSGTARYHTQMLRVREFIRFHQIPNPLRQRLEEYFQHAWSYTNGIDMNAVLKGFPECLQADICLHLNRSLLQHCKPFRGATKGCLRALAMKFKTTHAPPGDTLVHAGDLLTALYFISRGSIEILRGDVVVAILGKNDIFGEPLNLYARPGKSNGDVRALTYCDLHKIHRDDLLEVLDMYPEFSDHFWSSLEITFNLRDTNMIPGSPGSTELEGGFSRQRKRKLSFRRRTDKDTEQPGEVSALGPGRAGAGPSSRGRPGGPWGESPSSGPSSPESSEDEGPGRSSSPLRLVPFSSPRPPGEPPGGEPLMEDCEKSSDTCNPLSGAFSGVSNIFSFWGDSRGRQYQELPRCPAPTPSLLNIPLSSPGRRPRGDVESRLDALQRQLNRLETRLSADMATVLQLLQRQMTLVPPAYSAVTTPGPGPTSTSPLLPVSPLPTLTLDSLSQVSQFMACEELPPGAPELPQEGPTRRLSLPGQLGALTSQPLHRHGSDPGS

SMILES	hERG current change (%, negative = inhibition) at 1uM [%]
CC[C@H]1CN(C)C[C@@]2(C(=O)OC)Cc3c([nH]c4ccccc34)C(=O)C[C@@H]12	10.5
Cc1cc(NC(=O)CCC(=O)NNC(=O)c2ccc(C(C)(C)C)cc2)no1	6.49
CCC(CC)c1nnc(NC(=O)c2cccc(S(=O)(=O)N3CCc4ccccc43)c2)s1	13.3
COc1ccc(N(CC(=O)NC2CCCCC2)S(=O)(=O)c2c(C)[nH]c(=O)[nH]c2=O)cc1	15.2
CCOC(=O)c1c(N)sc2c1CCCC2	15.1
COC(=O)C1=C(C(=O)OC)SC2(S1)C(C(=O)OC)=C(C(=O)OC)SC1=C2c2cc(C)ccc2NC1(C)C	11
Cc1ccc(S(=O)(=O)N2CCCCC2)cc1NC(=O)COC(=O)Cc1c(F)cccc1Cl	14.5
O=C(CSc1nnc(NC(=O)c2ccc(F)cc2F)s1)NC1CC1	14.9
Cc1cccn2c(=O)c3cc(C(=O)NCc4ccco4)c(=N)n(C4CCCCC4)c3nc12	-84.8
Cc1ccsc1/C=N/Nc1ncnc2nc[nH]c12	-2.18
CC1CN(CC(=O)NCc2ccccc2)CC(C)O1 (stereo not drawn)	19.2
COc1cccc(C(C(=O)NCC2CCCO2)N(CC2CCCO2)C(=O)CN2C(=O)c3ccccc3S2(=O)=O)c1 (stereo not drawn)	12.5
CCOC(=O)C1CCN(C(=O)Nc2ccc3snnc3c2)CC1	3.17
Cl.O=C(NCCN1CCCC1)c1cccc(Cl)c1	-13.1
Cc1ccc(C(=O)N(C)Cc2ccc(N3CCOCC3)cc2)cc1S(=O)(=O)NCc1ccccc1	1.2
Cc1onc(-c2c(Cl)cccc2Cl)c1C(=O)Nc1ccc(Cl)cn1	11.3
CCCC(=O)OC(C(=O)Nc1cc(C(F)(F)F)ccc1Cl)c1ccccc1 (stereo not drawn)	5.1
CSc1ccccc1OCc1cc(C(=O)NC2CCc3ccccc32)no1 (stereo not drawn)	17.2
CCc1ccccc1NNC(=O)c1snnc1C	1.7
Cc1oc(-c2cccc(Cl)c2)nc1CN1CCC(C(=O)NCc2cccnc2)CC1	-13
NC(=O)c1cc(S(=O)(=O)N2CCN(c3cccc(Cl)c3)CC2)cs1	18.9
CCOC(=O)c1c(N2CCN(c3ccccc3)CC2)cc(C)nc1C.O=C([O-])C(=O)[O-]	-69

SMILES	hERG current change (%, negative = inhibition) at 1uM [%]
COCCNc1nc(SCC(=O)N2CCN(c3ccccc3OC)CC2)nc2ccccc12	-92.9
Cc1cc(C=C(C#N)C#N)ccc1N1CCCC1	-68.6
COc1ccc(CN2CCN(Cc3ccccc3F)CC2)c(OC)c1.O=C(O)C(=O)O	-36
Cc1cccc(NC(=S)Nn2cnnc2)c1C	10.9
CCC1CCCCN1CCCNC(=O)c1ccc2c(c1)N(Cc1ccc(F)cc1)C(=O)c1ccccc1S2=O (stereo not drawn)	-13.7
Cc1cccn2c(=O)c3cc(S(=O)(=O)c4ccc(Br)cc4)c(=N)n(C4CCCCC4)c3nc12	26
N=c1c2c(-c3ccccc3)c(-c3ccccc3)n(Cc3ccccc3)c2ncn1CCCn1ccnc1	-32
COc1ccc(N2CCN(C(=O)Cn3cnc4c(cnn4-c4ccccc4)c3=O)CC2)cc1	5.22
CC(C)N1C(=O)S/C(=C/c2ccc3c(c2)n(C)c(=O)n3C)C1=O	-5.59
CCCCN(CCCC)CC(O)COc1ccccc1Br.Cl (stereo not drawn)	1.61
Cl.OC(COc1ccccc1)CN1CCN(CC(O)COc2ccccc2)CC1 (stereo not drawn)	-19.5
CCOc1ccc(CCNC(=O)c2ccc(=O)[nH]c2)cc1OCC	4.91
O=C(CCl)NN=C(c1ccccc1)c1ccccc1	5.28
OCC[N+]12CCC(CC1)C(C(O)(c1ccccc1)c1ccccc1)C2 (stereo not drawn)	15.2
CSc1nc2ccccc2cc1/C=C(\C#N)c1ccccc1	9.25
O=C(c1ccco1)N1CCN(Cc2ccc(Cl)cc2)CC1	7.26
Cc1ccc(CCC(=O)Nc2ccccc2F)s1	4.84
COc1ccc(Cl)cc1N/C(N)=N/c1nc(C)cc(C)n1	-79.1
COc1ccccc1CNC(=O)C(CCSC)NS(=O)(=O)c1ccc2c(c1)oc(=O)n2C (stereo not drawn)	15.7
O=C(Cn1nc(C(F)(F)F)cc1C1CC1)Nc1ccccc1F	16.1
Cc1ccc2nc(N(CCN(C)C)C(=O)C3=COCCO3)sc2c1.Cl	-5.32
Cn1c(=O)c2c(nc(N3CCN(c4ccc([N+](=O)[O-])cc4)CC3)n2C)n(C)c1=O	-81.7

SMILES	hERG current change (%, negative = inhibition) at 1uM [%]
O=C1C2CCCN2C(=O)N1CCCCN1CCN(c2ccccc2)CC1 (stereo not drawn)	1.66
Cl.N=c1n(CCN2CCCC2)c2ccccc2n1CC(O)c1ccco1 (stereo not drawn)	-3.97
Cc1ccnc(NC(=O)Cn2cc([N+](=O)[O-])cn2)c1	10.4
Cl.Cn1c(=N)n(CC(O)c2ccco2)c2ccccc21 (stereo not drawn)	1.97
COc1ccc(OC)c(C(=O)c2coc3ccc(O)c(CN4CCOCC4)c23)c1	-6.28
CC(C)Cc1cc(CN2CCC(CO)(Cc3ccccc3)CC2)[nH]n1	-42.9
COc1ccc2c3c(c(=O)oc2c1OCC(=O)O)CCCC3	23.8
Cc1ccc(CN2CCC(c3cc(-c4cccs4)n[nH]3)CC2)cc1	-85.6
CN(Cc1ccccc1)C(=O)CCc1ccccc1	13.8
CC1(c2ccccc2)CC(C)(C)N2C(=O)C3(C(C#N)=C(N)Oc4cc(O)ccc43)c3cccc1c32 (stereo not drawn)	6.18
COc1cccc(C(=O)N/N=C/c2ccc(OC3CSC3)cc2)c1	12.7
O=C(NCc1ccccc1)C1(C(F)(F)F)C/C(=C\CCO)CCCO1 (stereo not drawn)	14.1
CCCc1cc(=O)oc2cc(C)cc(OCC(=O)Nc3ccc(CN4CCOCC4)cc3)c12	10.4
CC1CCC(C(C)C)C(OC(=O)Cn2c(-c3ccc(Br)cc3)[n+](C)c3ccccc32)C1.[Cl-] (stereo not drawn)	-60.7
COc1cc(C(=O)NC2CCN(Cc3nnnn3Cc3ccc(F)cc3)CC2)cc(OC)c1OC	3.89
CCNCCC(CCC(C)C)c1ccc2c(c1)OCO2 (stereo not drawn)	-64.3
COc1ccc(CC(=O)Nc2c(C(=O)N3CCN(c4ccccc4)CC3)oc3ccccc23)cc1OC	-8.82
COc1cccc(N2CCN(C(=O)CC(NC(=O)c3ccccc3)c3ccccc3)CC2)c1 (stereo not drawn)	-27
Cc1ccc(-c2csc3ncnc(N4CCN(C)CC4)c23)cc1C	10.8
COc1ccc(CN2CCN(c3cccc(C)c3C)CC2)cc1OC	-61.1
CC1CCCN(C(=O)CSc2cnc3ccccc3n2)C1 (stereo not drawn)	-9.88
CC(C)(C)c1ccc(CSc2cnn(C(C)(C)C)c(=O)c2Cl)cc1	15.7

SMILES	hERG current change (%, negative = inhibition) at 1uM [%]
Cc1ccc(C(=O)c2coc3ccc(O)c(CN4CCN(C)CC4)c23)cc1	-25.5
COc1ccc(OCC(O)Cn2c(=N)n(CCN3CCCCC3)c3ccccc32)cc1.Cl (stereo not drawn)	-51.2
CC(C)(C)OC(=O)N1CCC(Cc2cc(-c3cccc(Br)c3)no2)(C(=O)O)CC1	-14
CCOC(=O)c1c(CN2CCCCC2)n(C)c2cc(Br)c(O)cc12	-68.8
COc1ccc(NC(=O)Nc2cc(C(=O)O)ccc2N2CC3CC(C2)c2cccc(=O)n2C3)c(OC)c1 (stereo not drawn)	5.08
C[C@@H]1CC[C@@]2(O[C@@H](CCO)C[C@@H](O)[C@@H]2O)O1	20.7
COc1ccc(CCN(C(=O)c2ccc(F)cc2)C2=CC3CCC(C2)N3C)cc1OC.Cl (stereo not drawn)	-22.6
O=C(CCN1CCN(c2ccccc2)CC1)Nc1ccccc1F	14.5
CCCC(=O)Nc1cc(C(=O)O)ccc1Sc1ccc(C)cc1	10.9
COCCCNC(=S)NC1CC2CCCC(C1)N2Cc1cccs1 (stereo not drawn)	1.43
Clc1ccc(CN2CCC(c3nc4ccc(Cl)cc4[nH]3)CC2)cc1	-78.7
CCOC(=O)C1CCCN(Cc2nc(N)nc(Nc3ccccc3OC)n2)C1 (stereo not drawn)	-53.2
CCCCN(C)Cc1c(O)ccc2c(-c3ccccc3)cc(=O)oc12	-4.52
Br.CCn1c(=N)n(CC(=O)c2ccc(OC)cc2)c2ccccc21	-0.629
COc1ccccc1C(=O)Nc1ccnn1C1CCN(Cc2ccccc2OCCO)CC1	-79.5
Clc1ccc2c(NCc3ccco3)ncnc2c1	-1.55
Cc1ccc([N+](=O)[O-])c(OCCN2CCC(Cc3ccccc3)CC2)c1.O=C(O)C(=O)O	-25.9
Cn1c(-c2cccc([N+](=O)[O-])c2)cnc1NCc1cccc([N+](=O)[O-])c1.O=C(O)C(=O)O	-28.2
CCN1CCC(=NNC(=O)CC23CC4CC(CC(C4)C2)C3)CC1	11.5
CCN(CC)CCNC(C(=O)Nc1cc(C(F)(F)F)ccc1Cl)c1ccccc1 (stereo not drawn)	-85.3
CCOC(=O)N1CCC(NC(=O)C2CCCN(Cc3nc(-c4cccc(C)c4)oc3C)C2)CC1 (stereo not drawn)	-24.2
